Assay outcomes as filed in PubChem.
KCNQ2 enhance = potentiators of rat KCNQ2 potassium channel; Potassium voltage-gated channel subfamily KQT member 2 (Rattus norvegicus), O88943; CHO-K1 KCNQ2, FluxOR thallium flux fluorescence; hits give high values; B-score at 10 µM; 310,000 tested, 0.54% active; AID 2239, 2010;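 active means fluorescence ratio B-score at least 3 SD of library B-scores, with initial fluorescence B-score within 3 of them, cut at about 5.3 in these data; same plate scores as AID 2156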;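 further: B-score of peak minus minimum over baseline fluorescence ratio after K+ and Tl+ stimulus; positive B-score means potentiation of KCNQ2 with more thallium influx and brighter signal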
KCNQ2 block = rat KCNQ2 potassium channel inhibitors, primary screen, cell-based, CHO-K1, FluxOR thallium flux, B-score. 20 min; hits give low values. B-score at 10 µM. 310,000 tested, 1.1% active;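 active means fluorescence ratio B-score at most minus 3 library SDs, with starting brightness B-score within 2 library SDs, cut at about -5.5 in these data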
Kir21 confirm = mouse Kir2.1 channel blockers, retest, confirmation, cell-based, FluxOR thallium flux, duplicate. shares compounds with KCNQ2 enhance. Tl flux remaining, % of negative control (hits give low values), % at 10 µM. 2,300 tested, 41% active. Kir2.1-expressing cells, FluxOR thallium flux fluorescence; hits give low values. AID 2032, 2009;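 active means Primary-screen hit whose thallium flux fell at least 3 control SD below untreated wells in both duplicates, with normal baseline fluorescence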;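 further: 0% = blank wells without stimulus and 100% = stimulated no-compound controls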
HEK293 Tl flux = parental HEK293 activity in Kir2.1 inhibitor counter-screen | 2,300 tested, 19% active | parental HEK293 cells, FluxOR thallium flux fluorescence; 0% = unstimulated blank wells | shares compounds with KCNQ2 enhance | FluxOR signal as % of negative control (100 = no effect), % at 10 µM;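 active means dye signal at least 3 control SD above or below untreated wells in both duplicates, raw fluorescence within 3, either direction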;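 further: percent is based on the flux ratio of peak minus minimum fluorescence over baseline F0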
CHO-K1 Tl ctr = nonspecific thallium flux increase in parental CHO-K1, confirmation, counter-screen for KCNQ2 potentiator project, cell-based, FluxOR thallium flux, duplicate; shares compounds with KCNQ2 enhance; parental CHO-K1 cells, FluxOR thallium flux fluorescence; zero = vehicle mean+3SD, 100% = vehicle-minus-blank window; activity increase over 3SD of controls, % at 10 µM; 1,200 tested, 43% active; AID 2282, 2010;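 active means signal rise of at least 3 SD above the untreated control mean, in both duplicate wells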;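 further: counter screen of KCNQ2 potentiator hits so any rise reflects channel-independent effects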
KCNQ1 pot spec = human KCNQ1 channel potentiation off-target, confirmation, selectivity assay for KCNQ2 potentiator project, cell-based, CHO, FluxOR thallium flux | shares compounds with KCNQ2 enhance | CHO KCNQ1 stable, FluxOR thallium flux fluorescence; beyond 3SD, as % of vehicle-control signal | activation over 3SD threshold, % at 10 µM | 1,200 tested, 28% active | AID 2283, 2010;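 active means fluorescence ratio rise of at least 3 SD of vehicle wells above their mean, in both replicate wells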;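 further: 0% = vehicle mean plus 3 SD and 100% = vehicle minus unstimulated blank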
Target sequence (P51787 whole entry, looked up): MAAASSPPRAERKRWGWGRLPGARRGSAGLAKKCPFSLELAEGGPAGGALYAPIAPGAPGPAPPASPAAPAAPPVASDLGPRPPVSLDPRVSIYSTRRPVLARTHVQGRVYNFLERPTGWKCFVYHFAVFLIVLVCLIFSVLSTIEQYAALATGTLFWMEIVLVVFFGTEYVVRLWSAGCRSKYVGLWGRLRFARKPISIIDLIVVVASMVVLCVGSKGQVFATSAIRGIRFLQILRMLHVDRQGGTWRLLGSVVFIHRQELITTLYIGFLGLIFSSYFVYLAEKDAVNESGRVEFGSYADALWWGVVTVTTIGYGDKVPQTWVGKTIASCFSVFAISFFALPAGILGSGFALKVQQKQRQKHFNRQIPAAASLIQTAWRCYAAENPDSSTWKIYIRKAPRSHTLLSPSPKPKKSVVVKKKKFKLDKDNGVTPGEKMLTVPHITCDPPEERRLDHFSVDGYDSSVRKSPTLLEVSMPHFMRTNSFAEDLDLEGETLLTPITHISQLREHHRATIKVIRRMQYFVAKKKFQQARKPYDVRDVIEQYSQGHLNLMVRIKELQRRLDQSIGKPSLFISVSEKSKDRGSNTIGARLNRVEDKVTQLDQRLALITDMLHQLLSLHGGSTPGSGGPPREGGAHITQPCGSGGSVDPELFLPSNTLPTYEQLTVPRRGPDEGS
KCNQ2 pot confirm = rat KCNQ2 channel potentiators, confirmation, cell-based, CHO, FluxOR thallium flux, duplicate. shares compounds with KCNQ2 enhance. CHO-KCNQ2 cells, FluxOR thallium flux fluorescence. potentiation, less the hit threshold, % at 10 µM. 1,200 tested, 68% active;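 active means fluorescence ratio rising 3 SD or more over the vehicle control mean in both replicates, plus primary screen hit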;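 further: peak minus minimum thallium fluorescence divided by baseline after K/Tl stimulus; 0% = vehicle mean plus 3 SD and 100% = vehicle minus unstimulated blank difference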
Kir2-1 sel = mouse Kir2.1 channel activation off-target, confirmation, selectivity assay for KCNQ2 potentiator project, cell-based, HEK293, FluxOR thallium flux; HEK293 Kir2.1, FluxOR thallium flux fluorescence; 1,200 tested, 2% active; shares compounds with KCNQ2 enhance; activity over 3SD threshold, % at 10 µM;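 active means fluorescence ratio rise of at least 3 SD above the vehicle-control mean, seen in both replicates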;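 further: 0% = vehicle mean plus 3 SD and 100% = vehicle minus no-stimulus blank window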
KCNQ2 W236L MoA = potentiators of retigabine-insensitive KCNQ2 W236L, mechanism study for KCNQ2 potentiator project, cell-based, rat KCNQ2 W236L, CHO, automated patch clamp; shares compounds with KCNQ2 enhance; automated patch clamp current; current increase over 3SD of negative controls (%), hits give high values, % at 25 µM; 940 tested, 10% active; AID 2558, 2010;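 active means current increase at least 3 SD of the untreated controls above them in both duplicate recordings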
The depositor's hits bear a star; i = inactive; . = not tested or not shown. The list is not random: actives were taken first. Their share in the collection is about 1.6%.

SMILES	KCNQ2 enhance	KCNQ2 block	others
CCC(C)Sc1ccc([C@@H]2[C@@H]3C(=O)N(C)C(=O)[C@@H]3[C@]3(C(=O)OC)CCCCN23)cc1 (stereo partly specified)	1.1	i
O=C(Nc1ccccc1C(=O)NC(Cc1ccccc1)C(=O)O)c1ccccc1 (stereo unspecified)	.	i
O=C(Nc1nc(-c2ccccc2)cs1)C1CCCCN1S(=O)(=O)c1ccccc1 (stereo unspecified)	.	i
O=c1[nH]cnc2sc3c(c12)CCC3	.	i
COc1ccc(NC(=O)CC23CC4CC(C2)CC(n2nnc(C)n2)(C4)C3)cc1	.	i
CCC1(CC)C(=O)C2=C3C1[C@H](C(=O)OC)CC(C(=O)OC)C[C@H]3[C@H]1C(=O)N(c3ccccc3)C(=O)[C@H]1[C@H]2C (stereo partly specified)	0.88	i
CCN(CC(=O)Nc1c(F)cccc1F)C(=O)CSc1nnc(-c2ccco2)n1CC	.	i
CN(C)CC/C=C1\c2ccccc2Sc2cc(F)c(Cl)cc21	.	i
CC(C)(C)c1ccc(-c2cc(C(=O)NNC(=O)Nc3ccccc3)c3ccccc3n2)cc1	.	i
CN1CCN(c2nc(-c3ccccc3)c3cc(Cl)ccc3n2)CC1	.	i	Kir21 confirm=60%*;HEK293 Tl flux=i
CCN(c1ccccc1)S(=O)(=O)c1cc([N+](=O)[O-])ccc1N	5	i	Kir21 confirm=56%*;HEK293 Tl flux=i
CCCC(C1=C(O)CC(C)(C)CC1=O)C1C(=O)CC(C)(C)CC1=O (stereo unspecified)	.	i
Cc1ccc2c(c1)N(C(=O)CCC(=O)NCCCN1CCN(C)CC1)CC(C)O2 (stereo unspecified)	0.01	i
CC(OC(=O)Cn1cnc2c1c(=O)n(C)c(=O)n2C)C(=O)NC1CCCCC1C (stereo unspecified)	.	i
COCCCn1c(=S)[nH]c2sc3c(c2c1=O)CCCS3	7.2*	i	Kir21 confirm=i;HEK293 Tl flux=285%*;CHO-K1 Tl ctr=-31;KCNQ1 pot spec=47*;KCNQ2 pot confirm=24*;Kir2-1 sel=-28;KCNQ2 W236L MoA=i
COC(=O)CSC1=NS(=O)(=O)c2ccccc21	-7.9	-7.9*	Kir21 confirm=58%*;HEK293 Tl flux=i
C=CCn1c(SCc2ccccc2C#N)nnc1-c1cc(Br)ccc1O	.	i	Kir21 confirm=i;HEK293 Tl flux=i
Cc1ccc(C)c(-c2cc(C(=O)Nc3nccs3)c3ccccc3n2)c1	.	i
COc1cc(CNc2ccc3[nH]c(=O)[nH]c3c2)cc(Br)c1OCc1ccc(F)cc1	0.06	i
Cc1cc(C)c(S(=O)(=O)N2CCC(C(=O)NCc3ccc(Cl)cc3Cl)CC2)c(C)c1	6*	i	Kir21 confirm=i;HEK293 Tl flux=i;CHO-K1 Tl ctr=-5;KCNQ1 pot spec=-52;KCNQ2 pot confirm=-2;Kir2-1 sel=-36
Cc1cc(OCC(=O)O/N=C(\N)c2ccccc2)ccc1Br	.	i
Cc1ccc(CN2CCSc3ccc(C(=O)NC4CCCC4)cc32)cc1	.	i
O=C(N/N=C/c1cccnc1)c1cc(Br)ccc1O	.	i
COC(=O)c1c(NC(=O)c2ccc(C)c(S(=O)(=O)Nc3ccccc3C)c2)sc2c1CCCC2	.	i
Oc1c(Cl)cc(Cl)cc1C=Nc1ccc2c(c1)OCCO2	8.5*	i	Kir21 confirm=i;HEK293 Tl flux=i;CHO-K1 Tl ctr=92*;KCNQ1 pot spec=-1;KCNQ2 pot confirm=-1;Kir2-1 sel=-22;KCNQ2 W236L MoA=i
COc1ccc2nc(SCC(=O)Nc3ccc(S(=O)(=O)N4CCCC4)cc3)c(C#N)cc2c1	0.76	i
